We go through 17 compounds from PubChem BioAssay (NCATS).

The nature of test [1]: Quantitative High-Throughput drug screen in 47 multiple myeloma cell lines against the NCATS MIPE library collection: KMS26_JCRB cell viability assay (AID 1918975). Also: nearly all actives have a fitted effect of over 45% in size. A digest of the protocol:
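We plated 500 myeloma cells per well, pinned in MIPE 4.0 compounds, and incubated for 48 hours at 37C. ATP was then quantified with CellTiter-Glo, with DMSO and media-only wells defining 100% and 0%.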

The nature of test [2]: Quantitative High-Throughput drug screen in 47 multiple myeloma cell lines against the NCATS MIPE library collection: MMM1_PLB cell viability assay (AID 1918976). Also: nearly all actives have a fitted effect of over 35% in size. The procedure, abridged: (§1)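 Cells were exposed to library compounds for 48 hours, after which ATP was measured by CellTiter-Glo. Signal was taken as median relative luminescence units.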
Test [3] is described as follows: Quantitative High-Throughput drug screen in 47 multiple myeloma cell lines against the NCATS MIPE library collection: NCIH929_DSMZ cell viability assay (AID 1918978). Also: nearly all actives have a fitted effect of over 35% in size. A digest of the protocol:
as §1

Test [4] is described as follows: Quantitative High-Throughput drug screen in 47 multiple myeloma cell lines against the NCATS MIPE library collection: OCIMY1_PLB cell viability assay (AID 1918979). Also: nearly all actives have a fitted effect of over 35% in size. As to viability: series mostly up to about 46 µM. The procedure, abridged:
as §1

The nature of test [5]: Quantitative High-Throughput drug screen in 47 multiple myeloma cell lines against the NCATS MIPE library collection: MM1S_ATCC cell viability assay (AID 1918980). Also: nearly all actives have a fitted effect of over 45% in size. The procedure, abridged:
as §1

Test [6] can be described thus: Quantitative High-Throughput drug screen in 47 multiple myeloma cell lines against the NCATS MIPE library collection: MM1R_ATCC cell viability assay (AID 1918981). Also: nearly all actives have a fitted effect of over 35% in size. A digest of the protocol:
as §1

The nature of test [7]: Quantitative High-Throughput drug screen in 47 multiple myeloma cell lines against the NCATS MIPE library collection: LP1_DSMZ cell viability assay (AID 1918982). Also: nearly all actives have a fitted effect of over 35% in size. A digest of the protocol: as §1
Test [8] in a line: Quantitative High-Throughput drug screen in 47 multiple myeloma cell lines against the NCATS MIPE library collection: KMS28PE_JCRB cell viability assay (AID 1918983). Also: nearly all actives have a fitted effect of over 35% in size. The procedure, abridged: as §1
A short description of test [9]: Quantitative High-Throughput drug screen in 47 multiple myeloma cell lines against the NCATS MIPE library collection: L363_DSMZ cell viability assay (AID 1918984). Also: nearly all actives have a fitted effect of over 40% in size. The procedure, abridged:
as §1

A short description of test [10]: Quantitative High-Throughput drug screen in 47 multiple myeloma cell lines against the NCATS MIPE library collection: MOLP8_DSMZ cell viability assay (AID 1918977). Also: nearly all actives have a fitted effect of over 45% in size. A digest of the protocol: as §1

SMILES strings stand for the structures. Records with an inconclusive call do not appear. A number with no mark means an inactive call. Active and inactive are the calls of the source. Calls follow the shape of the dose curve; as a rule, active = well fitted curve in the direction sought with a large enough effect; inconclusive = small, poorly fitted or top-dose-only effect, or another doubt; inactive = no such curve, though single readings can be large; an effect the other way counts as inactive or inconclusive.
Potency is read from the fitted curve at half-maximal effect.

On to `CC(C)C[C@H](NC(=O)CNC(=O)c1cc(Cl)ccc1Cl)B(O)O`, for which the Potency in test [1] is 0.118 µM (active); in [2], 9.35 µM (active); in [3] it was 0.0372 µM (active); in [4] it was 0.0662 µM (active); in [5], 0.0418 µM (active); in test [6] it was 0.0418 µM (active). The Potency is 0.132 µM (active) in test [7], 0.0833 µM (active) in [8] and 0.132 µM (active) in test [9].
For the compound `CC(C)c1cc(-c2n[nH]c(=O)n2-c2ccc3c(ccn3C)c2)c(O)cc1O`, the Potency is 0.0372 µM (active) in test [1]; 0.0743 µM (active) in test [2]; 0.0209 µM (active) in [3]; 0.0469 µM (active) in test [4]; 0.059 µM (active) in test [5]; 0.0469 µM (active) in test [6]. In addition, the Potency was 0.0132 µM (active) in test [8] and 0.0118 µM (active) in [9].
Turning to `O=C(c1cncc(Br)c1)N1CCC(N2CCCC2)CC1`, the Potency entry in test [1], in test [2], in [10], in test [5], in [7] and in test [9] was “inactive” throughout.
For `COCCOc1ccc2c(c1)ncn2-c1ccc2cccc(N3CCC(N)CC3)c2n1`, the Potency was 13.2 µM (active) in test [1]; 23.5 µM (active) in test [2]; 1.66 µM (active) in test [3]; 2.64 µM (active) in [4]; 3.72 µM (active) in test [5]; 1.66 µM (active) in test [6]. In addition, the values for the Potency in test [7], in [8] and in test [9] were 2.09 µM (active), 13.2 µM (active) and 0.187 µM (active), respectively.
On to `Cc1c(CN2CCN(S(C)(=O)=O)CC2)sc2c(N3CCOCC3)nc(-c3cnc(N)nc3)nc12`, for which the Potency was 0.187 µM (active) in test [1]; 0.0235 µM (active) in [2]; 0.0053 µM (active) in [3]; 0.0418 µM (active) in [4]; 0.0132 µM (active) in test [5]; 0.0264 µM (active) in test [6].
With `Cc1cccc(C=NNc2cc(N3CCOCC3)nc(OCCc3ccccn3)n2)c1`, the Potency was 0.118 µM (active) in test [1]; 16.6 µM (active) in [2]; 14.8 µM (active) in [3]; 16.6 µM (active) in test [5]; 6.62 µM (active) in [6]; 11.8 µM (active) in [7]. For the same compound, the Potency in test [9] is 0.235 µM (active).
On to `Cc1cc(C(=O)N2CCN(c3cccc(Cl)c3)CC2)n(-c2ccccc2)n1`, for which the Potency in test [1] was 18.7 µM (active); in test [2], 7.43 µM (active); in test [3], 16.6 µM (active); in [5], 16.6 µM (active); in [6], 9.35 µM (active); in test [7] it was 5.26 µM (active). The Potency was 1.87 µM (active) in [8] and 0.132 µM (active) in [9].
`C[C@H]1C[C@@H]2[C@@H]([C@@H](O)C[C@@]3(C)[C@H]2CC[C@]3(O)C(=O)CO)[C@@]2(C)C=CC(=O)C=C12`: the Potency result in test [1], in test [2], in [3], in test [4], in test [6] and in [8] was “inactive” each time. Also, the Potency in [7] is 0.0833 µM (active).
On to `COc1cccc2nc(-c3cccs3)nc(NN3C(=O)C=C(C)C3=O)c12`, for which the Potency was 2.96 µM (active) in [1]; 5.9 µM (active) in test [2]; 0.235 µM (active) in [3]; 0.187 µM (active) in test [4]; 0.418 µM (active) in test [5]; 0.187 µM (active) in [6]. For the same compound, the Potency in test [7] is 0.187 µM (active); in test [8] it was 2.64 µM (active).
As for `Cc1nc2ccc(CN(C)c3ccc(C(=O)N[C@@H](CCC(=O)O)C(=O)O)s3)cc2c(=O)[nH]1`, the Potency was 9.35 µM (active) in test [1], 5.9 µM (active) in test [2], 20.9 µM (active) in test [5] and 1.48 µM (active) in test [9]. Moreover, the Potency entry in [4], in test [7] and in [8] was “inactive” each time.
In the case of `Cn1cc(-c2ccncc2)c(-c2ccc(OCc3ccc4ccccc4n3)cc2)n1`, the Potency in test [1] was 7.43 µM (active); in test [2] it was 2.96 µM (active); in test [4], 16.6 µM (active); in [5] it was 14.8 µM (active); in test [6], 10.5 µM (active); in test [9] it was 2.64 µM (active).
Consider `Cc1cn2c(-c3cn[nH]c3)cnc2c(Nc2ccc(C(=O)N3CCNCC3)cc2F)n1`, for which the Potency in [1] is 16.6 µM (active); in [2] it was 14.8 µM (active); in test [3], 8.33 µM (active); in test [5], 4.69 µM (active); in test [6], 20.9 µM (active).
For the compound `Cc1cc(Nc2ncnc3ccc(-c4ccc(CNCCS(C)(=O)=O)o4)cc23)ccc1Oc1ccn2ncnc2c1`, the Potency in [1] was 26.4 µM (active); in test [2] it was 3.32 µM (active); in test [10], 20.9 µM (active); in [5] it was 5.9 µM (active); in [6] it was 20.9 µM (active); in test [7], 7.43 µM (active). Moreover, the Potency in test [8] was 23.5 µM (active); in test [9], 0.372 µM (active).
In the case of `C[C@@H]1COC(Nc2ccc3ncnc(Nc4ccc(OCc5nccs5)c(Cl)c4)c3c2)=N1`, the Potency is 20.9 µM (active) in [1]; 23.5 µM (active) in [2]; 3.32 µM (active) in [3]; 4.18 µM (active) in test [5]; 26.4 µM (active) in test [7]; 9.35 µM (active) in test [9].
`C=CC(=O)Nc1cccc(Oc2nc(Nc3ccc(N4CCN(C)CC4)cc3)ncc2Cl)c1`: the Potency in test [1] is 26.4 µM (active); in [2], 23.5 µM (active); in test [3] it was 3.72 µM (active); in test [4], 16.6 µM (active); in [5], 18.7 µM (active); in test [6], 14.8 µM (active). In addition, the Potency in [7] was 16.6 µM (active); in test [8], 18.7 µM (active); in [9], 5.26 µM (active).
As for `Cc1nc(Nc2n[nH]c3c2CN(C(=O)N[C@H](CN(C)C)c2ccccc2)C3(C)C)c2sccc2n1`, the Potency is 2.96 µM (active) in [1]; 4.69 µM (active) in test [2]; 0.148 µM (active) in test [3]; 16.6 µM (active) in test [4]; 2.64 µM (active) in test [5]; 0.0079 µM (active) in test [7].
For `C[C@@H](Oc1cc(-n2cnc3ccc(CN4CCN(C)CC4)cc32)sc1C(N)=O)c1ccccc1C(F)(F)F`, the Potency in test [1] is 5.26 µM (active); in test [2] it was 16.6 µM (active); in test [3], 20.9 µM (active); in test [5] it was 2.35 µM (active); in test [6] it was 0.059 µM (active); in test [8] it was 0.0935 µM (active). Besides, the Potency in test [9] is 0.0118 µM (active).
